# A selection: hits, their analogues and other compounds. The true share with any hit is near 2.3%.
# Giardia killer = kills Giardia lamblia; 340,000 tested, 0.15% active; Giardia lamblia trophozoite viability; activity change, % at 7.66 µM, hits read low; AID 540267; in the data active = activity change below about -80%; inconclusive = between about -30% and that limit;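 also: parasites exposed to compound for two days anaerobically before the ATP read; % is scaled to controls: 0 for no effect and ±100 for the full control effect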
#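 Giardia trophozoites, 100 cells per well, were exposed to compounds for 48 hrs at 37 deg C under anaerobic conditions; viability was then read as ATP content by bioluminescence after 15-30 min at room temperature.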
# A549 tox = counter-screen for Nrf2 inhibitors: cytotoxicity in A549 cells; Potency, µM (doses to about 46 µM), for the others: top-dose activity change, negative = cytotoxicity, usual class: inhibitors; AID 504648; 390,000 tested, 0.16% active; A549 ARE-Fluc cells, CellTiter-Fluor viability, 18-24 h; also: potency is read from the fitted curve at half-maximal effect; % is scaled to controls: 0 for no effect and ±100 for the full control effect
#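 A549 ARE-Fluc cells in 5% FBS OPTI-MEM, 5000 cells/well, rested 2 h then exposed to compounds in concentration-response for 18-24 h at 37 °C. Viability by CellTiter-Fluor fluorescence (Ex 405/Em 525) after 30 min; luciferase luminescence (BugLite, 15 min, RT) read afterwards.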
# Nrf2 ARE act = activates Nrf2 signaling | AREc32 ARE-luciferase reporter (MCF7-derived line), luminescence, 24 h | Potency, µM (doses to about 46.1 µM), inactives show at the highest dose activation, hits mostly activators | 410,000 tested, 0.31% active | AID 624171; also: potency is read from the fitted curve at half-maximal effect; % of control where 0% means no effect; nearly all actives have a fitted effect of over 65% in size
#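 Steps: seed AREc32_Fluc cells (1000/well, 5% FBS OPTI-MEM); incubate overnight at 37 deg C; add 23 nL compound; incubate 24 hr; add Steady-Glo; hold 30 min RT; read luminescence.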
# Nrf2 inh = inhibitors of Nrf2 signaling | A549 ARE-Fluc reporter, luciferase luminescence, 18-24 h | Potency, µM (top dose mostly 46 µM), for inactives: top-dose activity change, negative = inhibition, hits mostly inhibitors | 360,000 tested, 2.1% active | AID 504444; also: potency is read from the fitted curve at half-maximal effect; % is scaled to controls: 0 for no effect and ±100 for the full control effect; nearly all actives have a fitted effect of over 60% in size
#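 A549 ARE_Fluc cells, 5000/well, 5% FBS OPTI-MEM; compounds in dose-response, 18-24 h at 37 °C/5% CO2; CellTiter-Fluor viability read (Ex 405/Em 525), then BugLite luciferase luminescence = Nrf2 activity.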
# IDH1 R132H inh = inhibitors of human mutant IDH1 R132H | O75874 | IDH1-R132H enzyme, NADPH consumption, diaphorase/resazurin fluorescence | Potency, µM (doses to about 76.6 µM), inactives show top-dose activity change, negative = inhibition, actives largely listed as inhibitors | 390,000 tested, 0.093% active; also: potency is read from the fitted curve at half-maximal effect; % is scaled to controls: 0 for no effect and ±100 for the full control effect; nearly all actives have a fitted effect of over 65% in size
# Target sequence (O75874 whole entry R132H, stated change not applied): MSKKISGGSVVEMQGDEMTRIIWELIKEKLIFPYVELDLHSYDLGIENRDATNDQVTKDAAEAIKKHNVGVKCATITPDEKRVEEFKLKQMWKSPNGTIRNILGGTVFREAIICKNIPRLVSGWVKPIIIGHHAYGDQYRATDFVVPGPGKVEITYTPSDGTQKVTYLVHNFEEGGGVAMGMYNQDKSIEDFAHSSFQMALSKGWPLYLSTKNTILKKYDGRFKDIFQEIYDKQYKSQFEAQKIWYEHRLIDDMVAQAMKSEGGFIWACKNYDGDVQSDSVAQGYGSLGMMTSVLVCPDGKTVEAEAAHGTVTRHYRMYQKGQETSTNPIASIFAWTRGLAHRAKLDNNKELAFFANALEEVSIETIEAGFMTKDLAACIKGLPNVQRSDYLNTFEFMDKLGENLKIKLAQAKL
#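 IDH1-R132H (0.5 ug/mL dispensed) in pH 7.5 Tris buffer was preincubated 30 min with compound, then given a substrate mix of 0.016 mM NADPH and 2 mM alpha-KG for 80 min at room temperature; remaining NADPH was read by diaphorase/resazurin fluorescence.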
# Anesthetic bind = binds horse apoferritin like a general anesthetic; P02791; apoferritin/1-aminoanthracene competitive binding, fluorescence; Potency, µM (highest dose often 77.5 µM), for the others: at the top dose activity change, negative = displacement, most hits filed as inhibitors; 350,000 tested, 0.074% active; also: potency is read from the fitted curve at half-maximal effect; % is scaled to controls: 0 for no effect and ±100 for the full control effect; nearly all actives have a fitted effect of over 20% in size
# Target sequence (P02791 2-175 limits assumed): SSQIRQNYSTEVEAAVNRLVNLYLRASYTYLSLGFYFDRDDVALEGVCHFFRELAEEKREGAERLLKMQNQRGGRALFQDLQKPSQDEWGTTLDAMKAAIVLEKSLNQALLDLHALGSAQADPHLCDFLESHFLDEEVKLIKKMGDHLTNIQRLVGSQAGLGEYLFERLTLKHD
#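 Steps: apoferritin (10 uM) was premixed with half-saturated 1-AMA in PBS, compounds were pin-transferred, plates stood 10 min at room temperature, fluorescence was read at 380/535 nm, and curves were fitted with a Hill equation.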
# The depositor's hits bear a star; ? = inconclusive; nt = no result given; [ ] = dose if it differs, or a comment. Unless noted, calls follow the shape of the dose curve; as a rule, active = well fitted curve in the direction sought with a large enough effect; inconclusive = small, poorly fitted or top-dose-only effect, or another doubt; inactive = no such curve, though single readings can be large; an effect the other way counts as inactive or inconclusive.
SMILES,Giardia killer,A549 tox,Nrf2 ARE act,Nrf2 inh,IDH1 R132H inh,Anesthetic bind
Cc1ccccc1C(=O)Nc1sc2c(c1C(=O)N1CCCCC1)CCC(C)C2 (configuration not stated),nt,3.3%,6.4%,-21.1%,-8.8%,-1.9%
Oc1ccc(C[C@H]2CNC(=S)N2CC2CCCN2C[C@H](Cc2ccc(O)cc2)N2C[C@H](Cc3ccccc3)N(CCc3ccccc3)C2=S)cc1 (some centres not stated),4.3,-13.9%,1.4%,20.6µM*,-7.1%,nt
CC(C)(C)NC(=O)C(c1ccc(-c2ccccc2)cc1)N(C[C@H]1CC[C@@H]([C@@H]2CC[C@H](CO)O2)O1)C(=O)c1cccc(Cl)c1 (some centres not stated),-19.4,?,-0.1%,23.1µM*,-6.2%[38.3 µM],nt
Fc1ccccc1NC(=S)Nc1ccc(Br)cc1,-0.2,?,0.4%,23.1µM*,-3.8%,-2.3%
Cc1cccc(-n2ncc3c(N4CCCC(C)C4)ncnc32)c1 (configuration not stated),nt,16.4%,-0.7%,nt,-5.6%,-7.7%
CCOc1ccc(-c2cc(C(=O)O)c3ccccc3n2)cc1,-82.6*,-0.1%,-1.0%,?,0.0%,3.8%
O=C1c2[nH]nc(-c3ccccc3O)c2C(c2ccc(F)cc2)N1CC1CCCO1 (configuration not stated),6.0,-5.2%,4.5%,-1.8%,0.9%,-13.1%
C/C(=N\NC(=O)c1nnn(-c2nonc2N)c1CN(C)c1ccccc1)c1ccccc1O,4.8,-18.1%,-0.7%,8.2µM*,4.1%,-11.8%
O=C(CSc1nc2ccccc2nc1Cc1ccccc1F)Nc1cccc(C(F)(F)F)c1,nt,-14.5%,0.7%,-38.6%[9.27 µM],-8.6%,-18.3%
Cc1[nH]n(-c2ccccc2)c(=O)c1C(=O)c1cccc(F)c1,-3.6,13.2%,0.3%,23.1µM*,-8.4%,-2.5%
NC(=S)n1[nH]c(-c2ccc([N+](=O)[O-])cc2)c(N=Nc2ccccc2[N+](=O)[O-])c1=O,31.5,5.6%,10.5%,12.9%,8.0%,-6.9%
NC(=O)N/N=C/c1ccc([N+](=O)[O-])o1,?,?,3.3%,6.8%,12.7%,0.1%
CC(Cc1cccs1)NC(=S)Nc1ccc(Cl)cc1 (configuration not stated),4.2,-16.0%,-0.5%,18.4µM*,0.0%,-6.4%
Cc1ccc(/C(C#N)=C\c2ccc(N3CCOCC3)o2)cc1,2.4,0.6%,?,?,1.8%,0.4%
Cc1ccc(NC(=O)c2ccc(-n3cncn3)c([N+](=O)[O-])c2)cc1F,-10.8,-0.9%,-0.5%,-7.2%,12.7%,nt
CCN(CC)c1ncnc2c1ncn2[C@H]1CN(Cc2ccc3c(c2)OCO3)C[C@@H](CO)O1,nt,nt,2.8%,nt,nt,nt
COc1ccc(S(=O)(=O)N(C)C)cc1NC(=O)C1CCN(c2ncnc3sc(C)c(C)c23)CC1,-12.3,?,6.3%,11.6µM*,-0.7%,nt
COc1ccc(C)cc1NC(=O)NC1CC(=O)N(c2ccc3c(c2)OCCO3)C1 (configuration not stated),nt,nt,-0.7%,nt,-5.2%,nt
Cc1ccc(-c2nnc(NC(=O)c3ccc([N+](=O)[O-])o3)o2)c(C)c1,-81.2*,?,7.08µM*,?,2.6%,nt
CC(C)(C)NC(=O)COC(=O)CNC(=O)C1CCCCC1,17.2,-14.4%,nt,-10.6%,nt,nt
Cc1oc2c(cc(NS(=O)(=O)c3ccc(Cl)cc3)c3ccccc32)c1C(=O)OCc1ccccc1,nt,2.6%,-0.1%,0.1%,-1.9%,-12.2%
O=C(c1ccccc1O)N(Cc1ccco1)Cc1cccs1,nt,4.2%,nt,?,nt,nt
FC(F)(F)c1cccc(Cc2noc(CN3CCC(c4ccncc4)CC3)n2)c1,13.5,-1.9%,2.9%,18.4µM*,-7.0%,-15.8%
COc1ccc(-c2c3c(nc4sc(C(=O)Nc5cc(C)on5)c(N)c24)CCC3)cc1,-3.8,-2.9%,-0.1%,?,-0.3%,-11.3%
Cc1ccc(NC(=O)c2ccc(N/N=C/c3cccc(O)c3)c([N+](=O)[O-])c2)cc1,13.7,?,2.6%,18.4µM*,-2.6%,-7.9%
SMILES,Giardia killer,A549 tox,Nrf2 ARE act,Nrf2 inh,IDH1 R132H inh,Anesthetic bind
COc1ccccc1C(=O)N(Cc1nc(-c2ccc(Cl)cc2)no1)C(C)C,4.6,-11.3%,0.3%,20.6µM*,6.1%,-9.9%
CC(=O)c1cccc(NC(=O)c2sc(-n3nc(C)c(CCC(C)C)c3C)nc2C)c1,nt,11.2%,0.3%,26.9%,-13.0%,-1.3%
COc1ccccc1C(=O)Nc1cccc(OCc2cc(=O)n3ccccc3n2)c1,nt,?,5.4%,nt,32.6%,-1.3%
[O-][n+]1c2cc(C(F)(F)F)ccc2c2n1CCN=C2c1ccc(Cl)cc1,-88.6*,-2.1%,8.9%,3.9%,1.9%,nt
CCCN1CCN(C(=O)c2cc(COc3ccc4ncccc4c3)on2)CC1,-2.4,-18.2%,2.2%,5.17µM*,14.5%,-6.1%
Cc1sc2ncnc(N3CCC(C(=O)N(C)CC(=O)Nc4ccccc4Br)CC3)c2c1C,-3.9,-11.1%,-1.0%,?,0.8%,-10.0%
Cc1cccc2sc(NC(=O)C3c4ccccc4Oc4ccccc43)nc12,12.1,-11.1%,-0.2%,20.6µM*,5.0%,-7.0%
Cc1sc2ncnc(N3CCC(C(=O)Nc4cc(C(F)(F)F)ccc4OCC(F)(F)F)CC3)c2c1C,-9.4,-23.6%,-0.3%,-7.7%,5.5%,nt
COc1ccc(CNC(=O)C2CCCN(S(=O)(=O)N(C)c3ccc(F)cc3)C2)cc1OC (configuration not stated),nt,-2.8%,0.3%,23.1µM*,-7.9%,-9.3%
CC(=O)O[C@]1(C(C)=O)CC[C@H]2[C@@H]3C=C(Cl)C4=CC(=O)CC[C@]4(C)[C@H]3CC[C@@]21C,14.7,1.2%,11.0%,?,4.5%,?
Cc1nc([N+](=O)[O-])c(Br)n1CC(=O)c1ccc(F)cc1,4.1,-14.6%,30.1%,-29.6%,0.0%,-7.2%
COc1cccc(-n2nnnc2S(C)(=O)=O)c1,4.5,?,?,10.3µM*,-2.4%,-15.4%
O=C(O)COc1ccc(OCCNC[C@H](O)COc2ccccc2)cc1,nt,nt,nt,nt,nt,4.1%
COC(=O)c1cc(NC(=O)CN(c2cccc(OC)c2)S(=O)(=O)c2ccccc2)ccc1Cl,-4.4,-9.8%,2.2%,23.1µM*,5.7%,4.9%
O=C(Nc1ccc(CN2CCS(=O)(=O)CC2)cc1)c1ccc(C(F)(F)F)cc1,-20.6,-16.3%,-0.4%,18.4µM*,4.4%,-5.0%
O=C(O)Cc1ccc(NC(=O)COc2ccc3ccccc3c2)cc1,-16.7,11.0%,-0.8%,-5.0%,9.0%,0.2%
CC(=O)c1ccc(N2CCN(c3ncc(C(F)(F)F)cc3Cl)CC2)cc1,-4.6,0.0%,-0.4%,?,4.9%,-17.1%
CC(=O)N1C[C@H]2CON(C)[C@H]2C[C@H]1c1ccc(-c2ccc(C#N)cc2)cc1,nt,nt,2.8%,nt,-4.4%,nt
